Laboratory results taken from PubChem BioAssay (Tox21).
Records with an inconclusive call do not appear. Where a structure was tested more than once in an assay, its records may differ in their call. Calls of active or inactive are those of the source. The call rests on the fitted dose curve; in most records, active means well fitted cell-killing curve with a large enough effect in the repeat runs; inconclusive means weak or mixed curves, or effect the other way; inactive means no such curve, though single readings can be large or run the other way. Positions of bridges follow the written chain, without caps; N, C: chain ends. Non-standard residues stand in square brackets, D forms with d. Residues, ends and D or L forms follow the SMILES beside them. hArg = N=C(N)NCCCC[C@H](N)C(=O)O; Mpa = O=C(O)CCS

Assay: qHTS assay to identify small molecule antagonists of the thyroid receptor (TR) signaling pathway - cell viability counter screen (AID 743064); further: nearly all actives have a fitted effect of over 50% in size
Details: GH3.TRE-Luc viability, CellTiter-Fluor, 24 h; series mostly up to 70.3 µM; activity change, negative = cytotoxic: at the top concentration
Description: National Center for Advancing Translational Sciences [NCATS]
NIH Chemical Genomics Center [NCGC]
U.S. Environmental Protection Agency [EPA]
National Institutes of Environmental Health Sciences [NIEHS]
National Toxicology Program [NTP]
U.S. Food and Drug Administration [FDA]
Thyroid receptor (TR), a nuclear hormone receptor, plays an important role in development, proliferation, differentiation, metabolism, brain function, and cardiovascular system. […] To profile the Tox21 10K compound library in TR signaling, a cell-based GH3-TRE-Luc assay (GH3.TRE-Luc cell line, developed by the laboratory of Dr. Albertinka J. Murk, Wageningen University) was used to measure the inhibition of TR. GH3 (rat pituitary tumor) cells stably expressing a TR activity sensor consisting of two TR response elements and a luciferase reporter gene. The cytotoxicity of the Tox21 compound library against the GH3.TRE-Luc cell line was tested in parallel by measuring the cell viability using CellTiter-Fluor assay (Promega, Madison, WI) in the same wells.
Tox21 Assay Protocol Summary:
GH3.TRE-Luc cells were dispensed at 1500 cells/4 uL/well into 1536-well white solid bottom plates using a Multidrop Combi dispenser (Thermo Fisher Scientific Inc., Waltham, MA). After the assay plates were incubated at 37 C for 4 hours, 23 nL of library compound or DMSO controls was transferred to the assay plates by a pintool station (Kalypsys, San Diego, CA), followed by addition of 1 ul of T3 (1 nM, final concentration in the wells) to stimulate TR transactivation. The assay plates were incubated at 37 C for 23.5 h, and then 1 uL of CellTiter-Fluor reagent (Promega, Madision, WI) of measuring cytotoxicity was added to each well using a Bioraptr Flying Reagent Dispenser (FRD) workstation (Beckman Coulter, Indianapolis, IN, USA). The plates were incubated at 37C and 5% CO2 for additional 30 min, and fluorescence intensity was measured by a ViewLux plate reader (PerkinElmer, Shelton, CT).
On the % scale 0 is the no-effect control and ±100 the full control effect; potency means the concentration at half of the fitted maximal effect.

Row | SMILES | activity change, negative = cytotoxic | Potency
1 | Cc1ccc(C)c([N+](=O)[O-])c1 | 10.3% (inactive) | –
2 | Cc1cc(-c2ccccc2)nnc1NCCN1CCOCC1 | 13.4% (inactive) | –
3 | CC1=NN(c2ccc(S(=O)(=O)O)cc2)C(=O)C1 | 10.6% (inactive) | –
4 | CN1CCOC(c2ccccc2)c2ccccc2C1 (stereo not given) | 1.84% [at 32.5 µM] (inactive) | –
5 | O=[N+]([O-])c1c(Cl)cc(Cl)cc1Cl | -3.44% (inactive) | –
6 | CCOc1cccc(N)c1 | 10.9% (inactive) | –
7 | CC(C)(C)NC[C@H](O)COc1cccc2c1CCCC2=O | 9.7% [at 32.5 µM] (inactive) | –
8 | CC(=O)OC(C)=O | -4.18% [at 95 µM] (inactive) | –
9 | COc1ccc(CCO)cc1 | -14.3% (inactive) | –
10 | CC1(C)Cc2cccc(N)c2O1 | 11.9% (inactive) | –
11 | CC(=O)CC(=O)OC(C)(C)C | -0.425% (inactive) | –
12 | N[C@@H](Cc1ccc(O)cc1)C(=O)O | 18.6% (inactive) | –
13 | C=CCOC(=O)CCCCCC | 13.6% (inactive) | –
14 | CCO | -1.95% [at 95 µM] (inactive) | –
15 | CC1CC(=O)CC(C)(C)C1 (stereo not given) | 4.58% (inactive) | –
16 | Cn1nnc2c(C(N)=O)ncn2c1=O | 16.7% (inactive) | –
17 | Cc1ccc(C(=O)O)cc1[N+](=O)[O-] | 29.8% (inactive) | –
18 | O=S(=O)(O)c1ccc2c(N=Nc3ccc(S(=O)(=O)O)c4ccccc34)c(O)c(S(=O)(=O)O)cc2c1 | -5.75% [at 8.44 µM] (inactive) | 21.1 µM (active)
19 | NCCOCCN | 4.24% (inactive) | –
20 | NC(=O)[C@@H]1CSSCCC(=O)N[C@@H](CCCCN=C(N)N)C(=O)NCC(=O)N[C@@H](CC(=O)O)C(=O)N[C@@H](Cc2c[nH]c3ccccc23)C(=O)N2CCC[C@H]2C(=O)N1 ([Mpa][hArg]GDWPC-NH2; disulfide 1-7) | -1.12% (inactive) | –

Row | SMILES | activity change, negative = cytotoxic | Potency
21 | CC1=C(C(=O)O)N2C(=O)[C@@H](NC(=O)[C@H](N)c3ccccc3)[C@H]2SC1 | -3.41% (inactive) | –
22 | Cc1ccnc(N)c1 | -0.415% (inactive) | –
23 | CC1=C(O)C(=O)C(C)O1 (stereo not given) | -5.88% [at 95 µM] (inactive) | –
24 | CC(=O)O[Si](C)(OC(C)=O)OC(C)=O | -0.297% [at 95 µM] (inactive) | –
25 | CCCCC1CCC(O)CC1 (stereo not given) | 12.2% (inactive) | –
26 | CCC(C)C(=O)OCCc1ccccc1 (stereo not given) | 9.43% (inactive) | –
27 | CCCSSCCC | 0.357% (inactive) | –
28 | C=C(C)c1cccc(C(C)(C)N=C=O)c1 | -4.9% (inactive) | –
29 | CCC(=O)c1c(O)cc(O)cc1O | 16.9% (inactive) | –
30 | Cc1c(C(=O)c2c[nH]n(C)c2=O)ccc(S(C)(=O)=O)c1C1=NOCC1 | 10.5% [at 32.5 µM] (inactive) | –
31 | C=C(C)[C@@H]1CC=C(C)C(=O)C1 | 11.6% (inactive) | –
32 | Cc1c(Cl)cccc1Cl | 9.79% (inactive) | –
33 | C=CCSSCCC | 29.8% (inactive) | –
34 | CC1(C)CC(OC(=O)CCCCCCCCC(=O)OC2CC(C)(C)NC(C)(C)C2)CC(C)(C)N1 | – | 2.96 µM (active)
35 | CCO[Si](CC)(OCC)OCC | -3.7% (inactive) | –
36 | CC/C=C\CCOC(=O)c1ccccc1O | -14.3% (inactive) | –
37 | OCC1CCC(CO)CC1 (stereo not given) | 2.78% [at 95 µM] (inactive) | –
38 | COc1ccc2c(c1)c1c3n2CCN(C)C3=NCC1 | -6.36% (inactive) | –
39 | Cc1ccccc1C(N)=O | -6.47% (inactive) | –
